RORgamma inh: ROR gamma (mouse) transcription inhibition | P51450 | Drosophila S2 Gal4-RORgamma UAS-luciferase reporter, 20 h | Potency, µM (highest dose often 53.6 µM), for inactives: at the top dose activity change, negative = inhibition, most hits filed as inhibitors | hit rate 5.4% among 310,000 | AID 2551; further: on the % scale 0 is the no-effect control and ±100 the full control effect; nearly all actives have a fitted effect of over 60% in size
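Read-out: Photinus luciferase luminescence; inhibitors lower reporter signal. Insect Schneider cells with Gal4-ROR gamma fusion under metallothionein promoter, UAS reporter; 700 uM final copper sulfate induction, 20 hr, ambient temperature.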
MCF10A rerep: induces DNA re-replication in MCF 10a normal breast cells; MCF 10A DNA re-replication, Hoechst nuclear intensity, 48 h; Potency, µM (highest dose often 46.1 µM), without a hit: at the top dose activity, positive = re-replication, usual class: activators; hit rate 2.9% among 350,000; AID 624296; further: % of control where 0% means no effect; nearly all actives have a fitted effect of over 50% in size
Gal4-VP16 FLuc: inhibits Gal4-VP16 luciferase reporter, ROR gamma counter-screen. Drosophila S2 Gal4-VP16 UAS-luciferase, luminescence, 20 h. Potency, µM (top dose mostly 53.6 µM), for the others: top-dose activity, negative = inhibition, most hits filed as inhibitors. hit rate 3.5% among 310,000. AID 2546;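 further: Gal4-VP16 expression switched on by copper sulfate through the metallothionein promoter; on the % scale 0 is the no-effect control and ±100 the full control effect; nearly all actives have a fitted effect of over 50% in size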
ELG1 repair inh: blocks ELG1-dependent DNA repair in HEK293T cells | hit rate 2.3% among 330,000 | HEK293T ELG1-luciferase reporter, luminescence, 16 h; DNA damage induced by 5-fluorouridine | Potency, µM (titrated, usually from 46.1 µM), inactives show at the highest dose activity change, negative = inhibition, hits mostly inhibitors; further: on the % scale 0 is the no-effect control and ±100 the full control effect; nearly all actives have a fitted effect of over 55% in size
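HEK293T cells expressing luciferase-tagged ELG1 (2,000/well) received 5-Fluorouridine plus compound or DMSO for 16 hr at 37 °C. Luciferase was read by ONE-Glo luminescence after 30 min at room temperature.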
SW480 rereplic: DNA re-replication induction in SW480 cells. Potency, µM (top dose mostly 46.1 µM), for the others: top-dose re-replication activation, actives largely listed as activators. SW480 DNA re-replication, Hoechst DNA content imaging, 48 h. hit rate 1.8% among 340,000. AID 624297; further: % of control where 0% means no effect; nearly all actives have a fitted effect of over 55% in size
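Treated cells incubate 48 hr (37 C, 5% CO2), are stained 40 min with Hoechst, and nuclear fluorescence is enumerated; a rise in nuclei with high DNA signal marks re-replication.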
Starred values were filed as active, the others as inactive; u = inconclusive; x = no result shown; [ ] = dose if it differs, or a comment. This is a sample that favours compounds with a hit; in the whole collection about 10% have one here. The call rests on the fitted dose curve; in most records, active means well fitted curve in the direction sought with a large enough effect; inconclusive means small, poorly fitted or top-dose-only effect, or another doubt; inactive means no such curve, though single readings can be large; an effect the other way counts as inactive or inconclusive. Potency means the concentration at half of the fitted maximal effect.

SMILES	RORgamma inh	MCF10A rerep	Gal4-VP16 FLuc	ELG1 repair inh	SW480 rereplic
C[C@@]12C(=O)Nc3cc(F)ccc3C(=O)N1[C@H]1c3cc(Br)ccc3OC[C@@H]1[C@@H]2c1ccccc1	x	7.3µM*	x	-6%	u
COc1ccc(N2C(=O)CC(NNC(=O)c3cc(C)oc3C)C2=O)cc1 (stereo unspecified)	37%	2.6µM*	4%	-9%	6%
Cc1ccc(C(=O)CN(CCC(=O)O)C(=O)c2ccncc2)cc1	x	-9%	x	u	2%
COc1cc(/C=N/Nc2ccc(C(F)(F)F)cn2)ccc1O	-16%	3%	5%	u	19%
Cc1ccc(OCCSCc2nnc(NC(=O)Nc3cccc(Cl)c3)s2)cc1	3%	u	u	u	-2%
COC(=O)c1sc(-c2ccc(C(C)(C)C)cc2)cc1NC(=O)c1ccccc1C(=O)O	45%	u	-7%	u	2%
CCc1ccc(-c2csc(NC(=O)C3CCCO3)c2C(=O)OC(C)C)cc1 (stereo unspecified)	40%	26µM*	-11%	-3%	u
CCOC(=O)C1=C(c2ccccc2)Nc2ncnn2C1c1ccc(C(=O)O)cc1 (stereo unspecified)	1%	-7%	-6%	0%	-15%
CCOc1ccc(N(CC(=O)NC2CC3CCC2C3)S(=O)(=O)c2ccc(C)cc2)cc1 (stereo unspecified)	0%	9%	-4%	u	u
C=CCOc1ccccc1CN(C(=O)CCl)c1ccc2c(c1)OCO2	u	u	u	-1%	5.2µM*
CCc1ccc(/C=C/C(=O)c2cc(Br)ccc(=O)c2O)cc1	u	u	u	-17%	u
N#Cc1c(F)cccc1NCc1cccnc1	14%	2%	5%	u	4%
Cc1nc2cc(C(F)(F)F)ccc2n1CCNc1nc(-c2ccc([N+](=O)[O-])c(Cl)c2)cs1	-19%	8%	-4%	u	-4%
C(#CCN1CCCC1)CC(c1ccccc1)c1ccccc1	-19%	13µM*	-3%	6%	4%
CC(C)Oc1cccc(C(=O)NC(=S)Nc2cccc(NC(=O)c3ccccc3Cl)c2)c1	11µM*	-1%	8.9µM*	u	1%
O=C(N/N=C/c1ccc(O)cc1)Nc1cccc2nsnc12	u	u	2%	u	15µM*
Cc1cccc(NC(=S)N(C)C2CCCCC2)c1	11µM*	5%	18µM*	27%	1%
S=c1[nH]nc(-c2cccc(Cl)c2)n1/N=C/c1ccco1	u	-1%	u	2%	-5%
Cc1ccc(C)n1NC(=O)c1ccccc1[N+](=O)[O-]	-19%	13%	-25%[10 µM]	2%	2%
COc1cccc(CNn2c(-c3cccc(C)c3)nc3ccccc3c2=O)c1O	1%	-3%	-10%	16µM*	1%
CCOc1ccc(CCNC(=O)c2cccc(-n3cnnn3)c2)cc1OCC	x	2%	x	-20%	-2%
Cc1c(NC(=O)c2cc(-c3ccc(F)cc3)on2)c(=O)n(-c2ccccc2)n1C	9%	-2%	7%	11%	-1%
Cn1ncc2c(NNC(=O)c3ccc(Cl)c(Cl)c3)ncnc21	0.32µM*	u	1.1µM*	5%	-2%
CC1C=CCCOC1c1ccccc1 (stereo unspecified)	8%[10 µM]	x	8%[10 µM]	x	x
CC(C)Nc1nc(Cl)nc(N(C#N)CN2C(=O)c3ccccc3C2=O)n1	-31%	16µM*	1%	u	u
SMILES	RORgamma inh	MCF10A rerep	Gal4-VP16 FLuc	ELG1 repair inh	SW480 rereplic
CCOC(=O)c1cnc2c(OC)cccc2c1Nc1ccc2c(c1)OCCO2	16µM*	u	18µM*	u	u
COc1ccc2c(c1)/C(=C\c1cccc(/C=C3/C(=O)Nc4ccc(OC)cc43)n1)C(=O)N2	x	u	x	x	2.9µM*
Cc1ccccc1NC(=O)/C=C/c1ccc([N+](=O)[O-])s1	4.5µM*	1.6µM*	3.2µM*	u	0.16µM*
Cc1c(C(=O)NCc2ccco2)oc2ccccc12	u	-13%	19%	24%	4%
CCN1CCC(NCCc2ccc(F)cc2)CC1	x	18µM*	x	-4%	-3%
O=C(NCCC1=CCCCC1)c1ccc(Cl)c(S(=O)(=O)N2CCOCC2)c1	u	18%	10%	u	2%

From PubChem BioAssay
